Data published in PubChem BioAssay AID1445 (SRMLSC, 2008).
About 910 (0.41%) of roughly 220,000 compounds were called active. What follows is part of a selection rich in actives, with near analogues and random picks from the rest. Potency and affinity values are given separately. A number with no mark means an inactive call.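 How the source made its calls: active means primary inhibition above the hit cutoff, then over 50% inhibition at one or more dose response concentrations (cut at about 23% in these data, passing the limit was not always enough); inconclusive means conflicting primary data, or primary hits not chosen for dose response; inactive means low primary inhibition, or under 50% at every dose.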

molecular target: Aminopeptidase N (Plasmodium falciparum (isolate 3D7)) (UniProt O96935); assay: malaria alanyl aminopeptidase activity blockers – biochemical, fluorogenic H-Leu-NHMec substrate, 1536-well (AID 1445); settings: recombinant M1AAP, H-Leu-NHMec fluorogenic kinetic assay; at 30 µM, hits give high values unless noted;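 further: plate controls were DMSO full reaction for no effect and no enzyme background for full effect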
Sequence (O96935 whole entry, looked up): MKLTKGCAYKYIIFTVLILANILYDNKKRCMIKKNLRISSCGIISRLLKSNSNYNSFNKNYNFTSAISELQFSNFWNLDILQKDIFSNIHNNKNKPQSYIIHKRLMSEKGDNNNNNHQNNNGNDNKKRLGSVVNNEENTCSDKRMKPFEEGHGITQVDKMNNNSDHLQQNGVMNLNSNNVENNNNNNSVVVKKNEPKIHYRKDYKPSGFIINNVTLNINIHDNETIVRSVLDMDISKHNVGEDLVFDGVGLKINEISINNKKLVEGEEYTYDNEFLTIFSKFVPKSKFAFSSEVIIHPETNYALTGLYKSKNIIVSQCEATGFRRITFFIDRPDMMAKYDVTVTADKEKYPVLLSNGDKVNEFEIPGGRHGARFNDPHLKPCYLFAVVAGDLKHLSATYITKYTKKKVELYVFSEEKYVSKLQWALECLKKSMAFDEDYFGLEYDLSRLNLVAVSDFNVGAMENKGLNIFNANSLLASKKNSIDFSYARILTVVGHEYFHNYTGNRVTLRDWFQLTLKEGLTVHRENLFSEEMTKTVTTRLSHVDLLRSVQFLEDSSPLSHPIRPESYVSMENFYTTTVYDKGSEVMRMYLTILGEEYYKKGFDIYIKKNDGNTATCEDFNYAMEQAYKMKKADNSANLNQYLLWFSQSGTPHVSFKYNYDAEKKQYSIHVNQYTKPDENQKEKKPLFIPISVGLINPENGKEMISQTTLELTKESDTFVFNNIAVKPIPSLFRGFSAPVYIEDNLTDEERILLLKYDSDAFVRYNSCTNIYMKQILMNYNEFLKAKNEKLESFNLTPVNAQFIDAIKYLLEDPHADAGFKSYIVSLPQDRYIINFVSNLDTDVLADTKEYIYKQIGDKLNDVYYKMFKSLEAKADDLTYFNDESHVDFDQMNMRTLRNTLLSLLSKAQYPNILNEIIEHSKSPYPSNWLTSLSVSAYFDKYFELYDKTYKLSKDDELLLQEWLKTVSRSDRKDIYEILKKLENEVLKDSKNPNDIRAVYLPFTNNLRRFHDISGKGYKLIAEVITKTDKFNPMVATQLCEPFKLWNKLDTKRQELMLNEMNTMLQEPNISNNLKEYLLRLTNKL

| Compound | inhibition |
| --- | --- |
| COc1cc(NC(=O)CSc2nnnn2Cc2ccccc2)cc(OC)c1 | -0.13% |
| O=C(CCC1CC(=O)Nc2ccccc21)NCc1ccc(F)cc1 (configuration not stated) | 5.98% |
| CC(=O)NS(=O)(=O)c1ccc(NC(=O)c2ccc3c(c2)C(=O)N(CCC(C)C)C3=O)cc1 | 9.98% |
| CCOC(=O)C1=C(CN2CCSCC2)NC(=O)NC1c1ccc2c(c1)OCO2 (configuration not stated) | -5.96% |
| Nc1cc(-c2cccc(F)c2)nn1S(=O)(=O)c1cccc2nsnc12 | 6.59% |
| O=C(O)c1cc(-c2ccc(/C=C3\NC(=O)N(c4ccccc4)C3=O)o2)ccc1Cl | 18.7% |
| COc1ccc(C(=O)C(/C=N/O)=N/Nc2ccc(F)cc2)cc1 | 4.27% |
| CC(=O)Nc1cccc(NS(=O)(=O)c2ccccc2[N+](=O)[O-])c1 | -4.08% |
| COc1cc(/C=N/Nc2nc(Nc3ccc(C)cc3)nc(-n3nc(C)cc3C)n2)cc(OC)c1OC | 0.21% |
| O=C(c1ccc(C(F)(F)F)cc1)C1CCCN(C(=O)CN2C(=O)CSC2=O)C1 (configuration not stated) | -2.21% |
| CCOC(=O)CCCCC(=O)c1[nH]c(=O)[nH]c1CSc1nc2ccccc2[nH]1 | 8.8% |
| O=C(NC1CCCCCCC1)c1ccc2c(c1)N(Cc1ccc(F)cc1)C(=O)CS2=O (configuration not stated) | 23.5% (active) |
| CS(=O)(=O)c1ccc2nnn(OCC(=O)Nc3ccc(Br)cc3Br)c2c1 | 1.15% |
| O=C(Nc1ccccc1)c1ccc2nc(-c3ccco3)c(-c3ccco3)nc2c1 | 13.6% |
| CC(=O)Nc1ccccc1-c1nc2ccc(C(=O)N3CCN(c4cccc(C)c4)C(C)C3)cc2[nH]c1=O (configuration not stated) | 6.05% |
| Cc1nc2ccc(Cl)cc2c(-c2ccccc2)c1CC(=O)O | 14.4% |
| O=C(Nc1ccc(C(=O)NN2C(=O)c3ccccc3C2=O)cc1)c1ccccc1 | 8.25% |
| CCOc1ccccc1-n1c(COc2ccccc2)nnc1SCC(N)=O | 6.25% |
| COc1ccc(CC(=O)N/N=C/c2ccc(-c3ccc(F)cc3)o2)cc1OC | 6.71% |
| Cc1cc(C)nc(N2CCC(C(=O)NCCc3ccc(F)cc3)CC2)n1 | 3.16% |
| Cc1cc[n+](-c2nc3ccccc3nc2C(=C=[N-])C#N)cc1 | 4.51% |
| COc1ccc(C(c2c(C)n(C)n(-c3ccccc3)c2=O)c2c(C)n(C)n(-c3ccccc3)c2=O)cc1O | 2.02% |
| O=C(CSc1nc2c(c(=O)[nH]1)CCC2)Nc1cccc(Cl)c1 | 1.88% |

| Compound | inhibition |
| --- | --- |
| O=C(CCc1nnc(Cc2c[nH]c3ccccc23)o1)NC(C1CC1)C1CC1 | 1.78% |
| Cc1ccc(OCC(=O)Nc2ccc(S(=O)(=O)Nc3ccccn3)cc2)cc1C | -0.21% |
| O=C(O)CCC(=O)NNC(=O)c1cccc(Cl)c1 | 8.54% |
| CCCOc1ccc(C(C)=O)cc1CSCCC#N | 11.4% |
| CC1CCCCN1C(=S)NC(=O)c1cccs1 (configuration not stated) | 13.7% |
| C[C@@H]1Cc2c(O)c(O)cc(O)c2C(=O)O1 | -2.7% |
| CCOc1cc(/C=N/NC(=O)c2ccc(-c3csc(Nc4ccc(C)cc4)n3)cc2)ccc1OCC(=O)O | 14.3% |
| COc1cccc(Cn2cnc3c(NS(=O)(=O)c4ccc(Cl)cc4)c(C)c(C)cc32)c1 | 7.11% |
| COc1ccc(-c2[nH]c(-c3cccc(OC)c3)nc2SCC(=O)NCc2ccco2)cc1 | 25.2% (active) |
| COC(=O)c1cccc(Nc2nc(-c3cccnc3)nc3ccccc23)c1 | 0.67% |
| O=C(CCCn1cnc([N+](=O)[O-])n1)Nc1cccc(O)c1 | 4.83% |
| NS(=O)(=O)c1ccc(CCNC(=O)CSc2nc3ccsc3c(=O)n2CC(=O)O)cc1 | 2.18% |
| CC(=O)Nc1c(S(=O)(=O)c2ccccc2)c2nc3ccccc3nc2n1Cc1ccccc1 | 22.9% |
| COc1cc(/C=C(\C#N)c2nc3ccc(C)cc3[nH]2)c([N+](=O)[O-])cc1OC | 14.8% |
| COC(=O)[C@@H]1CC[C@H](C)[C@@H](c2ccc(C)cc2)N1C(=O)c1ccc(/C=N/OC[C@@H](O)[C@H]2O[C@@H]3OC(C)(C)O[C@@H]3[C@H]2O)cc1 | 7.48% |
| Cc1cc2cc(C(c3nnnn3Cc3ccco3)N3CCc4ccccc43)c(=O)[nH]c2cc1C (configuration not stated) | 21.9% |
| COC(=O)N1CCCc2cc(C)ccc21 | -4.46% |
| COc1ccc(C(=O)/C(=C/c2cccs2)c2nc3ccccc3o2)cc1 | 15.5% |
| Cc1cccc2cc(COC(=O)C(C)(C)C)c(=O)[nH]c12 | 4.55% |
| CC1CCN(Cc2c(O)ccc3c(=O)c(-c4nc5ccccc5s4)c(N)oc23)CC1 | 2.55% |
| CC(=O)COC(=O)C1CC(=O)N(c2ccc(C)c(C)c2)C1 (configuration not stated) | 3.99% |
| CCOC(=O)CC1C(=O)NCCN1C(=O)c1cc2c(=O)n3ccccc3nc2s1 (configuration not stated) | -1.82% |
| COc1ccc(S(=O)(=O)N2CCC(C(=O)NCc3ccccn3)CC2)cc1OC | 2.6% |

| Compound | inhibition |
| --- | --- |
| COc1ccc(NC(=O)C2C3C=CC(C3)C2C(=O)NCc2ccccn2)c(OC)c1 (configuration not stated) | 25.6% (active) |
| CC1C(=O)CC(c2ccccc2)N(C)C1c1ccccc1 (configuration not stated) | -1.3% |
| CCOC(=O)COc1ccc(N)cc1CC(NC(C)=O)(C(=O)OCC)C(=O)OCC | 6.1% |
| O=C(CSc1nnc(-c2cc3ccccc3cc2O)n1Cc1ccco1)N1CCc2ccccc2C1 | 10.2% |
| CC(=O)Nc1ccc(Nc2cc(-c3ccccc3)nc3ncnn23)cc1 | 1.24% |
| O=C1Nc2ccc(Cl)cc2C12Nc1ccccc1-c1nnc(SCc3ccccc3F)nc1O2 (configuration not stated) | 19.9% |
| O=C(Nn1c(-c2ccccc2)nc2ccccc2c1=O)c1ccco1 | 15.6% |
| O=C(NCc1cccs1)C1CCN(c2ccc(S(=O)(=O)N3CCOCC3)cc2Cl)CC1 | -0.57% |
| CCOc1cc(/C=N/NS(=O)(=O)c2ccccc2)ccc1OS(=O)(=O)c1ccc(C)cc1 | 14.5% |
| CCCCCCCC(=O)NC1=NC(=O)C(C)(C)S1 | -0.69% |
| N#Cc1cc2c(N)c(C(=O)Nc3ccccc3)sc2nc1N | -0.33% |
| CCN(CC)c1ccc(/C=C2/C(=O)N(c3ccc([N+](=O)[O-])cc3)N=C2N2CCOCC2)cc1 | -6.76% |
| COc1ccc(S(=O)(=O)n2nc(OC(=O)c3cccs3)cc2NC(=O)c2cccs2)cc1 | 3.59% |
| COc1ccc(S(=O)(=O)N(C)C)cc1NCC(=O)Nc1ccc(Br)cc1F | 7.15% |
| Cc1ccn2c(Nc3ccc4c(c3)OCO4)c(-c3ccccn3)nc2c1 | 12.3% |
| COc1cc(/C=C2/C(=N)N3C=CSC3=NC2=O)ccc1OCCCOc1cc(C)ccc1C | -5.49% |
| COc1ccc(C2CC(=O)NC3=C2C(=O)CCC3)cc1Cl (configuration not stated) | -1.4% |
| CCOC(=O)N1CCC(NC(=O)c2ccc3c(c2)sc2nc(-c4ccccc4)cn23)CC1 | 31.7% |
| CC1CCCC(C)N1NC(=S)Nc1ccc(OC(F)F)cc1 (configuration not stated) | 3.89% |
| COc1ccccc1C(=O)Oc1cc(N)n(S(=O)(=O)c2ccccc2)n1 | 11.1% |
| O=C(CCCc1nc2ccccc2s1)NNC(=O)CCN1CCN(Cc2ccccc2)CC1 | 2.9% |
| O=C(Cn1cnc2ccccc21)N/N=C/c1ccccc1[N+](=O)[O-] | -4.86% |
| CCC(C)(C)n1nnnc1C(c1ccc2ncccc2c1)N1CCCCCC1 (configuration not stated) | 4.86% |

| Compound | inhibition |
| --- | --- |
| O=C(O)CCC(=O)Nc1nc2ccccc2s1 | 1.12% |
| Cc1c(NC(=O)C(C)OC(=O)/C=C/c2ccccc2)c(=O)n(-c2ccccc2)n1C (configuration not stated) | -2.48% |
| C=CCN=C1S/C(=C\c2ccc(Cl)cc2)C(=O)N1CC=C | 3.89% |
| CCOc1c(Cl)cnn(-c2ccc(C)cc2)c1=O | -0.82% |
| CCOC(=O)c1cc(C)[nH]c(=S)c1C#N | 5.55% |
| CN(C(=O)COC(=O)/C=C/c1cn(-c2ccccc2)nc1-c1ccc2c(c1)OCCO2)C1CCS(=O)(=O)C1 (configuration not stated) | 9.43% |
| CCCCn1c(NC(=O)c2ccc(Br)o2)c(S(=O)(=O)c2ccccc2)c2nc3ccccc3nc21 | 8.47% |
| CCCCCOC(=O)C1C2C=CC3(CN(c4ccccc4C)C(=O)C13)O2 (configuration not stated) | 5.27% |
| CCO/C=C1\C(=O)N(c2ccccc2)C(=O)c2ccccc21 | -1.51% |
| NS(=O)(=O)c1ccc(CCNC(=O)C2CCN(S(=O)(=O)c3ccc(Br)s3)CC2)cc1 | 2.64% |
| CCO/N=C(/C)c1c(O)cc(C(C)(C)C)n(-c2ccccc2)c1=O | 1.22% |
| O=C(CCc1ccc(O)cc1)NNC(=S)NCCc1ccccc1 | -1.96% |
| Cc1csc(SCC(=O)NC2CCCCC2)n1 | -5.21% |
| CCN1C(=O)c2cccc3c(S(=O)(=O)Nc4ccccc4)ccc1c23 | 6.99% |
| COc1cc(CNC(C)(C)C)cc(Br)c1OCc1cccs1 | 6.22% |
| CC(=O)c1ccc(-c2ccc(/C=C(/Sc3n[nH]c(C)n3)C(=O)O)o2)cc1 | 5.19% |
| [2H]c1c([2H])c([2H])c(-c2nc(N3CCCCCC3)sc2C(=O)c2ccccc2)c([2H])c1[2H] | 6.9% |
| COc1ccc(C(=O)NNC(=O)CCC(=O)Nc2cc(C)on2)cc1 | 6.61% |
| CCCn1nc(C(=O)NCc2ccc3c(c2)OCO3)c2ccccc2c1=O | 9.46% |
| O=C(NN1C(=O)C2C3C=CC(O3)C2C1=O)c1cccc(O)c1 (configuration not stated) | 6.69% |
| Cc1cc([N+](=O)[O-])ccc1NC(=S)NC(=O)C(c1ccccc1)c1ccccc1 | 9.66% |
| O=[N+]([O-])c1ccc(-c2ccc(/C=N/c3c(-c4ccco4)nc4ccccn34)o2)c(Cl)c1 | 8.98% |
| CC(C)C[C@H](NC(=O)c1[nH]cnc1C(=O)N[C@@H](C)C(=O)OC(C)(C)C)C(=O)OC(C)(C)C | -4.65% |
